Sampled rows, rich in hits. Any-hit rate of the full collection: about 11%.
HPGD inh – HPGD (human) dehydrogenase inhibition | AID 894 | Potency, µM, for inactives: at the highest dose activity change, negative = inhibition, most hits filed as inhibitors | purified HPGD, NADH fluorescence kinetic, PGE2 substrate | actives 4.3% (n = 150,000); active means well fitted inhibition curve with a large enough effect, not every such curve was filed as active; inconclusive means small, poorly fitted or top-dose-only effect, or another doubt; inactive means no such curve, though single readings can be large or run the other way; further: potency means the concentration at half of the fitted maximal effect
Target sequence (P15428 whole entry, looked up): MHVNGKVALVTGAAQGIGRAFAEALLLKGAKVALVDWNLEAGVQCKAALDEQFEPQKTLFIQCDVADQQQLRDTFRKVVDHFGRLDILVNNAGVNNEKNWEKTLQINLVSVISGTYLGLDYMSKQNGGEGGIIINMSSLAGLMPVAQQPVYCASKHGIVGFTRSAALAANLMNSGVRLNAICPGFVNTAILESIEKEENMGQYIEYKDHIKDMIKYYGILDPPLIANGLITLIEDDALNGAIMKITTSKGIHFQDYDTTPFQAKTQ
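20 nM HPGD preincubated 15 min at room temperature with compound in 50 mM Tris-HCl pH 8, 0.01% Tween 20. Started with 1 mM NAD+ and 30 uM prostaglandin E2; NADH fluorescence (360/450 nm) read 5 times over 30-s intervals, last minus first.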
PNC inhibitor – inhibitors of perinucleolar compartment assembly; PC3M PTB-GFP, PNC prevalence imaging, 16 h; active compounds read low; activity change (PNC), negative = inhibition, % at 10 µM; actives 3.1% (n = 140,000); AID 2417;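 active means readout at or below -70, meaning at least 70% loss of cells showing the perinucleolar compartment, a nuclear body marking cancer cells; inconclusive means readout between -30 and a set limit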;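 further: plate controls were DMSO wells for no effect and camptothecin positive control wells for full effect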
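Compounds are pinned in duplicate onto adhered PC3M cells stably expressing GFP-tagged PTB and incubated 16 h at 37 C. Cells are then fixed, nuclei stained with Hoechst, and PNC-positive cells counted.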
IMPase inh – membrane-permeable compound that blocks inositol monophosphatase; P97697; CHO-M1 cells, IP1 accumulation, HTRF TR-FRET ratio; inhibition (IP1 accumulation), % at 46.1 µM; 120,000 tested, under 10 active; AID 901; active means well fitted curve in the direction sought with a large enough effect in the signal ratio, not every such curve was filed as active; inconclusive means small, poorly fitted or top-dose-only effect, or a change in a side signal; inactive means no such curve, though single readings can be large or run the other way; the % refers to the signal ratio;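 further: cells stimulated with carbachol in lithium chloride buffer; plate controls were DMSO basal wells for no effect and reference inhibitor wells for full effect; higher means more IMPase inhibition seen as more IP1 and lower FRET ratio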
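CHO-M1, 2000 cells/well, cultured 16–30 h; cpd up to 46 uM; carbachol (50 uM solution, stimulation buffer w/ 50 mM LiCl, pH 7.4), 30 min 37C; IP-One TR-FRET, 10 min RT; Ex 320/Em 665, 620; Hill-fit AC50.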
ALDH1A1 inh – inhibitors of human aldehyde dehydrogenase 1A1; Purified ALDH1A1, NADH fluorescence, propionaldehyde substrate; Potency, µM (titrated, usually from 75.3 µM), without a hit: top-dose activity, negative = inhibition, hits mostly inhibitors; actives 7.3% (n = 220,000); active means well fitted inhibition curve with a large enough effect, not every such curve was filed as active; inconclusive means small, poorly fitted or top-dose-only effect, or another doubt; inactive means no such curve, though single readings can be large or run the other way;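 further: potency means the concentration at half of the fitted maximal effect; plate controls were no enzyme wells and a reference inhibitor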
Target sequence (P00352 whole entry, looked up): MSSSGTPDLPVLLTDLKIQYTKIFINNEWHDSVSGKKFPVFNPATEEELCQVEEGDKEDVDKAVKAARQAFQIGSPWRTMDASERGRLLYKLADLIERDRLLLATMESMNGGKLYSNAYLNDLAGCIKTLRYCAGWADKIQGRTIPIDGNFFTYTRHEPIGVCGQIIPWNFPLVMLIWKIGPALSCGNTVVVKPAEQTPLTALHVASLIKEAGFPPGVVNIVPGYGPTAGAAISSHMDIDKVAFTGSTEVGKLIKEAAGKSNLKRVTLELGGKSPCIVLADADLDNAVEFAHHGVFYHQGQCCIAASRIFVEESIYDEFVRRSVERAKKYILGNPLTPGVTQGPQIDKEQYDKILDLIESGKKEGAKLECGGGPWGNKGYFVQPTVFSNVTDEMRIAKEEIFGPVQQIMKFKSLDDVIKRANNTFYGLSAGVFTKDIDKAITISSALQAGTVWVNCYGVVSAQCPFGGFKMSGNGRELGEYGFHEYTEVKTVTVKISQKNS
IMPase Li inh – cell-permeable IMPase inhibitors with lithium potentiation; Potency, µM (series often up to 59.4 µM), for inactives: top-dose activity, negative = IMPase inhibition, actives largely listed as inhibitors; CHO-M1 cells, IP1 TR-FRET (IP-One), carbachol + lithium; actives 0.35% (n = 210,000); AID 1457;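 further: IP1 builds up when IMPase is blocked and the TR-FRET signal falls; potency means the concentration at half of the fitted maximal effect; plate controls were basal vehicle for no effect and high inhibitor control for full effect; nearly all actives have a fitted effect of over 50% in size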
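IP1 accumulation measured by competitive TR-FRET in lysed CHO-M1 cells after 30 min compound exposure at 37C, with a small lithium addition to potentiate weak responses. Hill-equation AC50 from ratio and donor-channel data.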
12-hLO inh – blocks human 12-lipoxygenase activity | P18054 | purified 12-hLO, xylenol orange hydroperoxide absorbance | Potency, µM (titrated, usually from 57.1 µM), for inactives: at the highest dose activity change, negative = inhibition, usual class: inhibitors | actives 0.12% (n = 150,000); further: potency means the concentration at half of the fitted maximal effect; nearly all actives have a fitted effect of over 55% in size
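Purified human 12hLO (150 nM), preincubated 15 min with compound, then 40 uM arachidonic acid for 30 min, room temperature, Hepes pH 7.0 with 0.01% Triton X-100. Hydroperoxide detected by ferrous iron/xylenol orange; 573/405 nm absorbance ratio gives reaction progress.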
* = called active by the depositor; ? = inconclusive; / = not tested or not shown; [ ] = another dose, or the depositor's remark. Unless noted, the call rests on the fitted dose curve; in most records, active means well fitted curve in the direction sought with a large enough effect; inconclusive means small, poorly fitted or top-dose-only effect, or another doubt; inactive means no such curve, though single readings can be large; an effect the other way counts as inactive or inconclusive. Unless noted, on the % scale 0 is the no-effect control and ±100 the full control effect.

SMILES	HPGD inh	PNC inhibitor	IMPase inh	ALDH1A1 inh	IMPase Li inh	12-hLO inh
CCOc1ccc(CC(=O)NNC(=S)Nc2ccccc2)cc1Br	-15%	65	-7	32µM*	24%[38.3 µM]	-10%
COc1ccc(NC(=S)NNC(=O)C2CC2c2ccc(C)cc2)cc1 (stereo unspecified)	-25%	24	/	2.5µM*	-3%	0%
CC(=O)OC1CC[C@@]2(C)C(CC[C@@]3(C)C2CC=C2C4CC(C)(C)CC[C@]4(C)CC[C@@]23C)C1(C)C (stereo partly specified)	-5%	/	/	2%	29%	-1%
NC(=O)c1cc(NC(=O)c2cc(Br)c(Br)s2)cc(C(N)=O)c1	/	/	/	?	7%	/
Cc1[nH]c2ccccc2c1Cc1nnc(SCCC#N)o1	-16%	-100*	-2	3%	6%	4%
Cc1c(C(=O)OCc2ccccc2)[nH]c2c1C(=O)CC(c1ccc(Cl)cc1)C2 (stereo unspecified)	/	/	9	/	/	/
Cc1cc(C)cc(NS(=O)(=O)c2ccc(NC(=S)NC(=O)c3ccc(Br)o3)cc2)c1	-13%	?	7	14µM*	42%[38.3 µM]	?
O=C(O)c1cc(N(Cc2ccccc2O)Cc2cc(O)ccc2O)ccc1O	?	/	/	?	-5%	-9%[0.00818 µM]
CC(C)[C@H]1COC(c2cc(Cl)cc(Cl)c2)=N1	-6%	/	/	-7%[120 µM]	2%	-2%[0.00818 µM]
O=C(CN(Cc1ccc2c(c1)OCO2)C(=O)CNC(=O)c1ccco1)NC1CCCCC1	-7%	7	14	22µM*	4%[38.3 µM]	-10%
C=CCN1C(=O)C(O)(CC(=O)c2ccco2)c2cc(Br)ccc21 (stereo unspecified)	/	/	/	7.9µM*	1%	/
COc1ccc(/C=N/N2CCOCC2)cc1COc1ccc(Cl)cc1	-8%	-111*	/	3%	4%	-3%
Cc1nn(-c2cc(N3CCCCC3)ccc2[N+](=O)[O-])c(=O)c2ccccc12	-15%	-19	2	-10%	10%	-4%
S=C(NCC1CCCO1)N1CCN(c2ccccc2)CC1 (stereo unspecified)	/	/	/	-5%	1%	/
O=C(N/N=C/c1ccc(N2CCCC2)c([N+](=O)[O-])c1)c1cccnc1	/	/	/	0.28µM*	4%	/
COc1ccc(OC)c(S(=O)(=O)Nc2ccc(C)c(C)c2)c1	-5%	3	6	?	7%[38.3 µM]	-17%
O=C(C1CC(c2ccccc2O)=NO1)N1CCCCC1 (stereo unspecified)	7.9µM*	?	12	?	5%[38.3 µM]	-4%
C=CCN1C(c2cccc(C(F)(F)F)c2)=CS/C1=C(/C#N)c1nnc(N2CCOCC2)n1-c1ccccc1	-9%	23	/	14µM*	9%	-2%
COc1ccccc1OCCn1cc(C(=O)c2ccco2)c2ccccc21	?	27	13	?	15%[38.3 µM]	-15%
CCN(CC)c1c([N+](=O)[O-])c(=O)n(C)c2ccccc12	/	/	/	4%	-1%	/
CCOC(=O)C1=NN(C(=O)c2ccc(OC)cc2)C(O)(c2ccc(Cl)cc2)C1 (stereo unspecified)	-9%	-18	/	18µM*	5%	-4%
CCCNC(=O)N(C)c1nncnc1C(=O)NC	-16%	-100*	-1	-9%	-5%[38.3 µM]	-8%
Cc1cc2nc(-c3ccc(OCc4ccccc4)cc3)cc(C(F)(F)F)n2n1	/	/	0	/	/	/
CCOc1cc(/C=N/Nc2cccc(C(=O)O)c2)ccc1OC(=O)c1ccccc1	/	/	/	40µM*	23%	/
COc1ccc(C(=O)CC(=O)C(=O)NCCc2cccc(C)c2)cc1	-24%	34	/	2.2µM*	2%	-14%
SMILES	HPGD inh	PNC inhibitor	IMPase inh	ALDH1A1 inh	IMPase Li inh	12-hLO inh
Cc1onc(-c2ccccc2Cl)c1C(=O)N(C)C1CCCCC1	-14%	31	7	?	11%[38.3 µM]	0%
O=c1cc(-c2ccc(F)cc2F)[nH]c2ccc(F)cc12	-23%	/	/	-9%[120 µM]	-17%	0%[0.00818 µM]
Cc1ccc(NCN2C(=O)C(=O)c3ccccc32)nc1	-13%	?	-10	0.14µM*	-2%	2%
Cc1nnc(N/N=C\c2ccc(-c3cccc(C(=O)O)c3)o2)n1N	/	/	/	?	17%	/
O=C(CCCn1c(SCC(=O)NCC2CCCO2)nc2ccccc2c1=O)NCc1ccccc1 (stereo unspecified)	-9%	27	-2	1%	18%[38.3 µM]	-1%
CC1C/C(=N/NC(=O)c2ccc(CSc3nc4ccccc4[nH]3)cc2)CC(C)(C)C1 (stereo unspecified)	-29%	28	/	25µM*	2%	-7%
COC(=O)NC(c1ccccc1)C(C(=O)OC)C(=O)OC (stereo unspecified)	/	/	/	2%[13.5 µM]	/	/
Cc1ccc(C(=O)OCCn2cc(C#N)c(=O)[nH]c2=O)cc1	/	/	/	2%	-2%	/
COc1ccc(OCCNS(=O)(=O)c2ccc3oc4ccccc4c3c2)cc1	-21%	10	3	4%	5%[38.3 µM]	-1%
CCC(Sc1nnc2c3ccccc3n(C)c2n1)C(=O)Nc1nnc(C(C)C)s1 (stereo unspecified)	/	/	3	/	/	/
CCCCN1CCC(COC(=O)c2cc(Cl)c(N)c3c2OCCO3)CC1	-13%	/	10	3%	16%	-2%
O=C1C(Cl)=C(N2CCN(c3ccccc3[N+](=O)[O-])CC2)C(=O)c2ccccc21	-21%	?	/	7.1µM*	33%	4%
O=C(Oc1ccnc2cc(Cl)ccc12)N1CCCCCC1	32µM*	?	14	5µM*	9%[38.3 µM]	-8%
COc1ccc(/C=N/NC(C)(C)C)c(OC)c1	/	/	/	20µM*	0%	/
O=S(=O)(NCC(c1ccccc1)N1CCNCC1)c1ccc(Cl)cc1 (stereo unspecified)	-18%	-19	10	8.9µM*	21%[38.3 µM]	-18%
COc1ccc(O)c(-c2cc(-c3ccccc3[N+](=O)[O-])[nH]n2)c1	22µM*	-25	/	0%	-7%	0%
COc1ccc(NC(=O)CC23CC4CC(CC(C4)C2)C3)cn1	/	/	/	-6%	7%	/
Cc1csc2ncc(C(=O)NCc3ccco3)c(=O)n12	?	-100*	1	?	-2%	-3%
NS(=O)(=O)c1ccc(NC(=S)N2CCN(c3cccc(Cl)c3)CC2)cc1	25µM*	-27	/	-10%	8%	-1%
COc1ccc(OC)c(NC(=O)CSc2nnc(CNc3ccc(F)cc3)o2)c1	-4%	36	-4	-5%	6%[38.3 µM]	-3%
CCOc1ccc(/C(O)=C2\C(=O)C(=O)N(c3cc(C)on3)C2c2ccccc2OC)cc1 (stereo unspecified)	?	?	?	22µM*	5µM*	-5%
Fc1cccc(Cl)c1Cn1nnc2c(NCc3ccccn3)ncnc21	-18%	178	3	?	-1%	2%
O=C(NCC1CCCO1)C1CCN(C(=O)c2ccc(Cl)cc2)CC1 (stereo unspecified)	0%	-28	-8	5%	28%[38.3 µM]	-1%
O=C(Nc1cc2c(cc1C(=O)c1ccccc1Br)OCCO2)c1ccccc1	/	/	0	/	/	/
COc1ccc(Br)c(C(=O)Nc2cc3c(cc2N2CCOCC2)n(C)c(=O)n3C)c1	/	/	10	/	/	/
COc1ccc(-c2cc(C(=O)N/N=C/c3ccc(O)cc3)[nH]n2)cc1	?	/	/	13µM*	/	3%

Screening results deposited in PubChem by National Center for Advancing Translational Sciences (NCATS).
